The record followed here is PubChem BioAssay (NCI).

SMILES strings stand for the structures. About 79,000 compounds went through this panel and 15% of them were active in at least one assay; those are over-represented in the sample as a whole. Values without a mark were called inactive. Active and inactive are the calls of the source. Cut-off read from the data, not from the text of the source: active = growth inhibition above about 70%; inactive = the rest.

The nature of experiment [1]: NCI Yeast Anticancer Drug Screen. Data for the rad50 strain (AID 155).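 Note: 0% = growth of vehicle-only cultures of the same strain.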 As to conditions: S. cerevisiae rad50 strain growth inhibition, hits give high values. The essentials:
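Inhibition values express reduced yeast growth in compound-treated cultures relative to vehicle-treated controls.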

Experiment [2] is described as follows: NCI Yeast Anticancer Drug Screen. Data for the mec2-1 strain (AID 157). The conditions noted are these: S. cerevisiae mec2-1 strain, hits give high values. An outline of the steps:
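Readout is yeast growth inhibition, normalised to vehicle-treated controls, in the mec2-1 strain exposed to compound.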

Experiment [3] is described as follows: NCI Yeast Anticancer Drug Screen. Data for the sgs1 mgt1 strain (AID 161).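 Note: 0% = growth of cultures given vehicle only.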 As to conditions: S. cerevisiae sgs1 mgt1 strain, hits give high values. The essentials:
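Compounds are added to genetically altered yeast, and growth is compared with cultures given vehicle alone to give percent inhibition.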

The nature of experiment [4]: NCI Yeast Anticancer Drug Screen. Data for the cln2 rad14 strain (AID 165).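 Note: 0% = growth equal to vehicle treated cultures.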 As to conditions: S. cerevisiae cln2 rad14 strain, hits give high values. The essentials: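 Relative to vehicle controls, growth inhibition of compound-treated cln2 rad14 yeast was recorded.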
Experiment [5] in a line: NCI Yeast Anticancer Drug Screen. Data for the mlh1 rad18 strain (AID 175). As to conditions: S. cerevisiae mlh1 rad18 strain growth inhibition, hits give high values. An outline of the steps:
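Test agents were incubated with a yeast strain of defined genotype (DNA damage repair defect). Inhibition of growth was derived by comparison with vehicle-exposed cultures.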

Experiment [6] in a line: NCI Yeast Anticancer Drug Screen. Data for the bub3 strain (AID 167). As to conditions: S. cerevisiae bub3 mutant strain, hits give high values. An outline of the steps: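 Steps: expose the mutant yeast strain to compound; grow alongside vehicle-treated cultures; measure growth; express inhibition against the vehicle cultures.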
The mark [7] stands for this setting: at 5.0 µM (retest, dose inferred, filed as 0.5).
The mark [8] stands for this setting: at 50.0 µM (retest, dose inferred, filed as 5.0).

Regarding `CN1CCCC1c1cccc(Br)c1` (stereo not drawn), the growth inhibition in experiment [1] (setting [7]) was -163%; in experiment [1] (setting [8]), 81% (active); in experiment [1] (at 50.0 µM) it was 59%; in experiment [2] (setting [7]), -51%; in experiment [2] (setting [8]), 26%; in experiment [2] (at 50.0 µM), 17.1%. Also, the growth inhibition in experiment [3] (setting [7]) is -65%; in experiment [3] (setting [8]) it was 37%; in experiment [3] (at 50.0 µM), 21.6%; in experiment [4] (setting [7]) it was -75%; in experiment [4] (setting [8]), 50%; in experiment [4] (at 50.0 µM), -1.05%. The values for the growth inhibition in experiment [5] (setting [7]), in experiment [5] (setting [8]) and in experiment [5] (at 50.0 µM) were -125%, 50% and 26.1%, respectively.

In the case of `CCC(=O)C(C(=O)CC)c1c(OC(=O)c2ccccc2)ccc(O)c1C(=O)OC`, the growth inhibition was -4% in experiment [1] (setting [7]); 30% in experiment [1] (setting [8]); 30.9% in experiment [1] (at 50.0 µM); -1% in experiment [2] (setting [7]); 16% in experiment [2] (setting [8]); 47.9% in experiment [2] (at 50.0 µM). Moreover, the growth inhibition is -5% in experiment [4] (setting [7]); -5% in experiment [4] (setting [8]); -7.45% in experiment [4] (at 50.0 µM); -2% in experiment [6] (setting [7]); -2% in experiment [6] (setting [8]); 42.8% in experiment [6] (at 50.0 µM). Further, the growth inhibition in experiment [5] (setting [7]) is -3%; in experiment [5] (setting [8]), 30%; in experiment [5] (at 50.0 µM), 67%.

As to `CC(=O)OCc1c2ccccc2c(C)c2c1cc(F)c1ccccc12`, the growth inhibition in experiment [1] (setting [7]) was 35%; in experiment [1] (setting [8]), 87% (active); in experiment [1] (at 50.0 µM) it was 98.2% (active); in experiment [2] (setting [7]) it was 25%; in experiment [2] (setting [8]) it was 89% (active); in experiment [2] (at 50.0 µM) it was 98.8% (active). Further, the growth inhibition is 14% in experiment [4] (setting [7]); 85% (active) in experiment [4] (setting [8]); 98.2% (active) in experiment [4] (at 50.0 µM); 15% in experiment [6] (setting [7]); 86% (active) in experiment [6] (setting [8]); 98.5% (active) in experiment [6] (at 50.0 µM). Further, the values for the growth inhibition in experiment [5] (setting [7]), in experiment [5] (setting [8]) and in experiment [5] (at 50.0 µM) were 40%, 88% (active) and 98.2% (active), respectively.

For `C[n+]1c(/C=C/c2ccccc2Cl)sc2ccccc21`, the growth inhibition was 83% (active) in experiment [1] (setting [7]); 96% (active) in experiment [1] (setting [8]); 97.2% (active) in experiment [1] (at 50.0 µM); 99% (active) in experiment [2] (setting [7]); 99% (active) in experiment [2] (setting [8]); 94.2% (active) in experiment [2] (at 50.0 µM). Further, the growth inhibition in experiment [3] (setting [7]) is 52%; in experiment [3] (setting [8]), 88% (active); in experiment [3] (at 50.0 µM), 98.2% (active); in experiment [4] (setting [7]), 59%; in experiment [4] (setting [8]), 92% (active); in experiment [4] (at 50.0 µM) it was 98.5% (active). Moreover, the growth inhibition in experiment [6] (setting [7]) was 98% (active); in experiment [6] (setting [8]), 98% (active); in experiment [6] (at 50.0 µM), 89.5% (active); in experiment [5] (setting [7]), 98% (active); in experiment [5] (setting [8]) it was 98% (active); in experiment [5] (at 50.0 µM), 98.7% (active).
